Among all 16,000 compounds or so, about 4,000 (25%) were called active. Another 26% or so got no clear call; they are omitted. The call rests on the fitted dose curve; in most records, active means well fitted curve in the direction sought with a large enough effect; inconclusive means small, poorly fitted or top-dose-only effect, or effect the other way; inactive means no such curve, though single readings can be large or run the other way. A selection follows.
molecular target: Cytochrome P450 2C9 (Homo sapiens) (UniProt P11712); test: Cytochrome panel assay with activity outcomes; conditions: recombinant CYP, pro-luciferin dealkylation, luminescence, p450-cyp2c9; series mostly up to 57.1 µM; activity, negative = inhibition: at the top concentration
On the % scale 0 is the no-effect control and ±100 the full control effect.

Sequence of Cytochrome P450 2C9 (Homo sapiens) (P11712 whole entry, looked up): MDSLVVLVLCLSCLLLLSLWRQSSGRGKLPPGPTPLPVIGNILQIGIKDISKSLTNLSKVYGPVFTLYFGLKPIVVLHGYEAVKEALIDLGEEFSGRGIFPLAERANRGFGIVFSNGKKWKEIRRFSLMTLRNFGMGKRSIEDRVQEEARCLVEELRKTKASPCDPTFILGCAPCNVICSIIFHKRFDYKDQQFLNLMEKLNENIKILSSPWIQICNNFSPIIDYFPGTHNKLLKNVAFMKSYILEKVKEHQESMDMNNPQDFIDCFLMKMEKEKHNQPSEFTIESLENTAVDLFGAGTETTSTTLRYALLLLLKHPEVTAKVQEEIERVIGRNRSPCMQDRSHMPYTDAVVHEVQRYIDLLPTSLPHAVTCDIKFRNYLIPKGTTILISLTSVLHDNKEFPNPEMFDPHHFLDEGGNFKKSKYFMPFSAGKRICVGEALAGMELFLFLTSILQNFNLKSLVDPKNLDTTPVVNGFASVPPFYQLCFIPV

activity, negative = inhibition, inactive:
CC(C)Cc1nnc(NC(=O)c2ccc([N+](=O)[O-])cc2)s1 -27.3%
CC(=O)COC(=O)CCc1nc2ccccc2[nH]c1=O -22.1%
CC(C)NC(=O)N1CCCC2(CCN(C(=O)c3csnn3)CC2)C1 -5.11%
O=C(O)CCC(O)=C1S(=O)(=O)OCCOS1(=O)=O 8.09% [at 11.4 µM]
COC(=O)c1scc(C)c1NC(=O)Cc1ccccc1 -15.4%
CNC(=O)NC(=O)CSc1nnc(-c2ccco2)n1Cc1ccccc1 -10%
CO[C@H]1COC(=O)[C@H](C)NC(=O)C/C=C\[C@@H](C)[C@@H](NS(=O)(=O)c2ccc(C)cc2)COC(=O)[C@H](OCc2ccccc2)/C=C\[C@@H]1C -22.3% [at 11.4 µM]
CC1CN(C(=O)c2cc3c(s2)CCC3)CC(C)O1 (stereo not drawn) 18.7%
COCCCN=CC1=C(O)CC(C)(C)CC1=O -24.3%
CN(C)C(=O)c1ccc(-c2cncnc2NCCc2cnc[nH]2)cc1 -10.2% [at 2.29 µM]
CN(C)C(=O)c1ccc(-c2ccc3ncnc(Nc4ccc(F)cc4)c3c2)cc1 6.1% [at 2.29 µM]
COc1ccccc1-c1cncnc1NCc1cccnc1 3.29% [at 2.29 µM]
COc1cccc2c1C(=O)c1c(O)c3c(c(O)c1C2=O)C[C@@](O)(C(=O)CO)C[C@H]3O[C@H]1C[C@@H](N)[C@H](O)[C@@H](C)O1.[W] 3.88% [at 11.4 µM]
NC(N)=NC(N)=Nc1ccc(S(=O)(=O)O)cc1 21.1% [at 11.4 µM]
CN1CCC(n2[nH]c(-c3ccccc3)c(Cc3ccccc3)c2=O)CC1 0.284% [at 11.4 µM]
O=c1ccn([C@@H]2O[C@@H](COP(=O)(O)OP(=O)(O)O)[C@H](O)[C@@H]2O)c(=O)[nH]1 5.9%
CCOC(=O)CSc1n[nH]c(-c2cccnc2)n1 0.887%
COC(=O)Cn1nc(-c2ccccc2)n(-c2ccccc2)c1=S -24.6%
CN1CCN(C2=Cc3ccccc3Oc3ccc(Cl)cc32)CC1 -10.8%
NC1=NC2(CCCCCC2)n2c(nc3ccccc32)N1 -11.5%
CCc1cc2c(nc1CC)CCN(CC/C(C)=N/OCC[C@@H]1C=C[C@H](OC(C)=O)[C@H](COC(C)=O)O1)C2 -1.15% [at 11.4 µM]
NC(=O)N/N=C\c1ccc([N+](=O)[O-])o1 -12.5% [at 25.6 µM]
Cc1nc2cnc(N3CCN(C)CC3)nc2n(-c2ccccc2)c1=O 23.4%
O=C(CCN1CCc2ccccc2C1)Nc1ccc(F)cc1 -17.2%
CNc1nc(-c2ccccc2C)nc2ccccc12 24.9% [at 2.29 µM]
O=C(c1cnccn1)N1CCC2(CCCN(c3ncccn3)C2)CC1 -7.23%
NCCS -13.1%
O=C(O)C1CCCCC1C(=O)Nc1ccccc1Cl (stereo not drawn) -11.3%
O=c1c2ccccc2nc2n1CCC2 -23%
CN(C)c1ncc2nc(-c3cc(F)cc(F)c3)c(=O)n(Cc3cccs3)c2n1 0.26%
C[N+](C)([O-])CCC=C1c2ccccc2CCc2ccccc21 -29.7% [at 11.4 µM]
Nc1nc(C(=O)O)c(N=Nc2ccccc2)c(=O)[nH]1 -0.919% [at 11.4 µM]
Nc1ncnc(N(c2ccccc2)C2CCCCC2)c1[N+](=O)[O-] -3.11%
O=C1C2=CC[C@@H]3C(=O)N(c4ccc(F)cc4F)C(=O)[C@H]3[C@H]2[C@H](O)[C@H]2O[C@H]12 4.69% [at 11.4 µM]
CCOc1ccc(N2C(=O)CN=C2Nc2ccccc2Cl)cc1 -15.4%
c1nc(NC2CCNCC2)c2cc(-c3ccoc3)ccc2n1 -8.97% [at 2.29 µM]
CC(=O)OC[C@H]1O[C@@H](O/N=C(\C)CCN2CCCCc3nc(C)c(C)cc32)[C@H](OC(C)=O)[C@@H](OC(C)=O)[C@H]1OC(C)=O 23.5% [at 11.4 µM]
CO[C@H]1C[C@@H](O[C@@H]2[C@H](C)[C@H](O[C@@H]3O[C@@H](C)C[C@@H](N(C)C)[C@@H]3O)[C@H](C)C[C@]3(CO3)C(=O)[C@H](C)[C@H](O)[C@H](C)[C@H](C)OC(=O)[C@@H]2C)O[C@@H](C)[C@H]1O -14.7% [at 25.6 µM]
O=[N+]([O-])c1ccc2c(c1)Cc1cc(N=Cc3ccc4c(c3)OCO4)ccc1-2 -3.27% [at 11.4 µM]
Cc1cc(O)c(C(C)C)cc1NC(=O)Nc1cccc2ccccc12 -7.14% [at 11.4 µM]
Cc1noc(C)c1-c1ccc2ncnc(Nc3ccc(F)cc3)c2c1 -13.2% [at 2.29 µM]
CN(C)C(=O)c1ccc(-c2nc(Nc3ccc(F)cc3)c3ccccc3n2)cc1 -11.1% [at 2.29 µM]
c1ccc(-n2ncc3c(NCCCN4CCOCC4)ncnc32)cc1 -8.65%
CCOC(=O)c1cc(C(=O)OCC)cc(-n2cc(O)c(C(=O)OCC)n2)c1 -29.4%
COc1ccccc1-c1ccc2ncnc(N3CCN(C)CC3)c2c1 1.65% [at 2.29 µM]
CN1CCCC2(CCN(S(=O)(=O)c3ccccc3)CC2)C1 -4.86%
Cn1cc(-c2nc3cnc(Oc4ccccc4)nc3n(C3CC3)c2=O)c2ccccc21 -16.2%
CCN=C(N)CSS(=O)(=O)O -1.49% [at 11.4 µM]
CN(C)Cc1ccccc1-c1ccc2ncnc(N3CCOCC3)c2c1 8.68% [at 2.29 µM]
CC(=O)NCCNc1cc(-c2ccccc2CN(C)C)ncn1 10% [at 2.29 µM]
Clc1ccc2c(c1)N(CCCN1CCCC13CCCCC3)c1ccccc1S2 10.5% [at 11.4 µM]
Cc1cc(C)nc(SCC(=O)Nc2ccccc2[N+](=O)[O-])n1 -21.1%
CC(C)CN1CC[C@@]2(CCCN(C(=O)c3csnn3)C2)C1 6.25%
O=C(c1ccccc1)N1CCSC1=S -13.1%
Cc1noc(C)c1-c1ccc2ncnc(N3CCC(C(=O)O)CC3)c2c1 14.5% [at 2.29 µM]
COc1ncc2nc(C)c(=O)n(-c3ccccc3)c2n1 -12.6%

AC50, active:
C=CCOC(=O)C1=C(C)NC(SCC(=O)OCC)=C(C#N)C1c1ccc(C)cc1 (stereo not drawn) 7.94 µM
COc1ccc(COc2ccsc2C(=O)Nc2ccc(Cl)c(Cl)c2)cc1 2.82 µM
C/C(=N\N1CCN(C2c3ccccc3-c3ccccc32)CC1)c1ccncc1 2.24 µM
COc1ccc(C(=O)NN)cc1COc1ccc(Br)cc1 8.91 µM
CCn1c(O)c(/C=C2\C=Nc3ccccc32)sc1=Nc1ccc(C)cc1 2.24 µM
CC1(C)CC(=O)C2=C(C1)Oc1nc3ccccc3cc1C2C(C#N)C#N (stereo not drawn) 3.55 µM
O=C(/C(=C/c1ccc(Cl)cc1)c1nc2ccccc2[nH]1)c1ccccc1 0.631 µM
CCCCOC(OCCCC)[C@H](O)CSc1ccc2ccccc2c1 2 µM
CCCC[C@@H]1C[C@H]1C(NC(=O)c1ccco1)c1ccccc1 (stereo partly drawn) 15.8 µM
O=[N+]([O-])c1ccc(-c2cnc(SCc3ccccc3Cl)[nH]2)cc1 3.98 µM
CC(C)(C)C(=O)[C@H]1[C@H](c2ccccc2)[C@@]2(N=C(c3ccccc3)OC2=O)C2c3ccccc3C=NN21 (stereo partly drawn) 15.8 µM
O=C(Cn1c(C(F)(F)F)nc2ccccc21)c1ccc(F)cc1 3.55 µM
COc1ccccc1CNc1ncnc2ccc(-c3ccccc3OC)cc12 0.794 µM
O=C(Cn1cnc2ccccc2c1=O)NCCC(=O)Nc1ccc2c(c1)OCCO2 6.31 µM
CCOC(=O)CNc1c(-c2ccccc2)nc2ccc(Cl)cn12 2.82 µM
Cc1cccc(NC(=O)CSc2nc3ccccc3c3nc(CCc4c(C)n[nH]c4C)nn23)c1 1.26 µM
CCOC(=O)C1CCCN(C(=O)c2sc3nc(-c4ccc(OC)cc4)cn3c2C)C1 (stereo not drawn) 4.47 µM
CC(C)Nc1nc(NC(C)(C)C)nc(Oc2ccc(=O)n(-c3ccccc3)n2)n1 20 µM
O=C(c1ccc(F)cc1)C1CCN(C(=S)Nc2ccccc2)CC1 8.91 µM
C#CCSc1nncn1C(=O)/C=C/c1ccccc1 3.98 µM
Cc1cc(OC(=O)c2ccc(Cl)cc2)cc(=O)n1C 25.1 µM
O=C1CC(c2cccc(F)c2)SC(N(c2ccccc2)c2ccccc2)=N1 (stereo not drawn) 10 µM
COC(=O)[C@@]1(Cc2ccc(F)cc2)[C@H]2c3cc(C(=O)N4CCCC4)n(Cc4ccc(OC(F)(F)F)cc4)c3C[C@H]2CN1C(=O)c1ccccc1 6.31 µM
CCSc1nc2c(c(=O)[nH]1)C(c1ccncc1)C(C(=O)OC(C)C)=C(C)N2 (stereo not drawn) 2.82 µM
Cc1ccccc1OCCCn1c(=O)sc2ccccc21 5.01 µM
Cc1nc(SC(C(=O)c2ccccc2)c2ccccc2)n[nH]1 (stereo not drawn) 4.47 µM
Cn1c(=O)n(C)c2cc(/C=N/n3cnnc3)ccc21 2.24 µM
CCc1cccc2c(-c3ccccc3)c3c(nc12)OCC3 12.6 µM
COC(=O)CCSc1cc([N+](=O)[O-])cc2c1c(C1OCCS1)nn2-c1ccccc1 (stereo not drawn) 10 µM
CC(C)Cn1c(-c2ccc(Cl)cc2)cnc1SCC(=O)N1CCOCC1 14.1 µM
CC(CCc1ccccc1)NS(=O)(=O)c1ccccc1 (stereo not drawn) 3.98 µM
Cn1c(-c2sccc2OCc2ccccc2)n[nH]c1=S 11.2 µM
O=C(Cc1ccccc1)N/N=C/c1cc(Br)c(Br)o1 14.1 µM
CCOc1cc(/C=C2\C(=O)N(Cc3ccc(C)cc3)C(C)=C2C(=O)OC)ccc1O 1.41 µM

AC50, inactive:
CC(C)(C)c1ccc(C(=O)NCc2ccc(Cl)cc2)cc1
COc1ccccc1NC(=O)c1nc[nH]c1C(=O)Nc1ccccc1OC
CN1CCc2cc(Cl)c(O)cc2[C@@H](c2ccccc2)C1

— PubChem BioAssay AID1851 (National Center for Advancing Translational Sciences (NCATS), 2009)
